# Screen size: about 50,000 compounds; about 800 (1.6%) showed an effect of 50% or more. This excerpt belongs to a sample that is enriched for strong results.
# Molecular target: Bcl-2-like protein 10 (Homo sapiens) (UniProt Q9HD36)
# Test: Phenotype converters, Bcl-B/TR3 peptide binding displacement, primary biochemical FP (AID 1240);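 also: 0% = Bcl-B with tracer peptide and DMSO and 100% = tracer peptide lacking Bcl-B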
# Conditions: GST-Bcl-B / FITC-TR3 peptide fluorescence polarization; stronger effect = higher value; compound at 3.75 mg/L
# Sequence of Bcl-2-like protein 10 (Homo sapiens) (Q9HD36 whole entry, looked up): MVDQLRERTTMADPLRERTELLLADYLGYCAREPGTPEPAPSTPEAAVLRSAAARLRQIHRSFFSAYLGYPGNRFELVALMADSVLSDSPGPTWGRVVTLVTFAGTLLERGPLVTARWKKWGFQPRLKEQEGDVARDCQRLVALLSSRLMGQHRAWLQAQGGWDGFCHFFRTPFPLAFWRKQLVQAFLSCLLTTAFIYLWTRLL
row,Structure (SMILES),displacement
1,CC(Cc1ccccc1)NC(=O)CC(c1ccccc1)c1ccc(O)c(Cl)c1Cl (centres undefined),2.6%
2,Cc1ccc(C(=O)Nc2ccc(NC(=O)c3ccco3)c(Cl)c2)cc1C,-8.9%
3,COc1cc(/C=c2/sc3nc4ccccc4n3c2=O)ccc1OCc1nn[nH]n1,5.2%
4,Cc1cc(C=C2C(=O)NC(=O)NC2=O)c(C)n1-c1ccc(F)cc1,4.7%
5,CCOc1ccc(/C=C2\C(=O)C(C(=O)OC)=C(C)N2c2ccc(F)cc2)cc1,-6.6%
6,Cc1cc(OCCN2CCCC2)ccc1Cl,-2.8%
7,O=C(CSc1nc2ccccc2s1)c1ccc2ccccc2c1,11.9%
8,Cc1ccc(C(=O)N2C(C)CCCC2C)cc1[N+](=O)[O-] (centres undefined),-4%
9,COc1ccc(/C=C/C=C2\NC(=S)NC2=O)cc1,128%
10,Cc1ccccc1OCCn1cc(/C=C2/SC(=S)N(C)C2=O)c2ccccc21,11.6%
11,O=C1CS/C(=N/N=C/c2ccc(-c3ccc(Cl)cc3)o2)N1,-6.7%
12,CCC1S/C(=N\N=C\c2cccc3ccccc23)NC1=O (centres undefined),127%
13,CCOc1cc(/C=C2/C(=O)NC(=O)N(c3ccccc3)C2=O)ccc1OCc1ccc([N+](=O)[O-])cc1,75.9%
14,COc1ccc(N2C(=O)NC(=O)/C(=C/c3ccc(-c4ccc([N+](=O)[O-])cc4)o3)C2=O)cc1,46.2%
15,O=C(CSc1ccccn1)Nc1ccc2c(c1)C(=O)c1ccccc1C2=O,54.6%
16,COc1cc(/C=C2/SC(=S)N(c3c(C)n(C)n(-c4ccccc4)c3=O)C2=O)c([N+](=O)[O-])cc1OC,61.3%
17,COc1cc(OC)cc(C(=O)Nc2cccc(-c3nc4ncccc4o3)c2C)c1,5.6%
18,Cc1cccc(OCCOc2ccccc2/C=C2/SC(=S)N(C)C2=O)c1,-0.4%
19,O=c1/c(=C/c2cc([N+](=O)[O-])ccc2Cl)sc2nc3ccccc3n12,-7.5%
20,O=C(N1CCOCC1)n1nnc2ccccc21,13.2%
21,COc1ccc(Cl)cc1N(CC(=O)N1CCCCC1)S(=O)(=O)c1ccc(C)c([N+](=O)[O-])c1,2.3%
22,O=C(/C=C/c1ccc(-c2ccc([N+](=O)[O-])cc2)o1)c1cc2ccccc2o1,190%

row,Structure (SMILES),displacement
1,O=C(c1ccc([N+](=O)[O-])cc1)N1CCN(c2nc(-c3ccccc3)c3cc(Cl)ccc3n2)CC1,17.5%
2,CN(C)c1ccc(-c2nc3cc(NC(=O)c4ccccc4Br)ccc3o2)cc1,1.6%
3,O=C(NCc1ccncc1)c1ccc(Cl)cc1,-3.5%
4,CCOC(=O)c1c(NC=O)sc2c1CCC/C2=N\O,148%
5,O=C1NC(=S)NC(=O)C1=Cc1ccc(Oc2ccc([N+](=O)[O-])cn2)cc1,10.5%
6,Cc1ccc(SCCNC(=O)CN(c2ccc(C)cc2)S(C)(=O)=O)cc1,-13.4%
7,CSc1ccc(/C=N\NC(=O)c2cnccn2)cc1,109%
8,O=C(/C=C/c1ccc(-c2ccccc2[N+](=O)[O-])o1)c1cc2ccccc2o1,44.1%
9,CC1CCC2(CC1)C(C#N)=C(SCC(N)=O)NC(=O)C2C#N (centres undefined),-7.2%
10,CCOC(=O)C1=C(O)CSC1=Nc1ccc(Cl)cc1,-6.7%
11,Cc1ccc(OCCOc2ccccc2/C=C2/SC(=S)N(C)C2=O)cc1,3.3%
12,NC(=O)c1ccccc1NC(=O)c1ccc(I)cc1,7.7%
13,Cc1cccn2c(=O)c(C=O)c(N3CCCCC3)nc12,3.9%
14,COc1ccc(COC(=O)C2=C(C)NC3=C(C(=O)CCC3)C2c2cccc3ccccc23)cc1 (centres undefined),10.9%
15,CCCCOP(=O)(OCCCC)C(Nc1ccccc1)c1ccc(OC)cc1 (centres undefined),52.1%
16,Cc1cc(/C=C2\C(=O)NC(=O)N(c3ccccc3)C2=O)c(C)n1-c1cccc([N+](=O)[O-])c1,9.1%
17,O=c1/c(=C/c2cccs2)sc2nc3ccccc3n12,7.2%
18,O=C(N/N=C/c1ccco1)c1ccc(C(=O)N/N=C/c2ccco2)cc1,27.6%
19,CCn1c2ccccc2c2cc(C=Nc3ccccc3C(=O)Nc3ccccc3)ccc21,-5.9%
20,COc1ccc(Br)cc1/C=C/C(=O)N1CCN(c2ccc([N+](=O)[O-])cc2)CC1,12.3%
21,Cc1ccc(-c2csc(/C(C#N)=C/c3sccc3C)n2)cc1C,11.7%
22,COc1ccc(/C=C2\SC(N3CCCC3)=NC2=O)c(OC)c1,-18.5%

row,Structure (SMILES),displacement
1,Cc1ccc([N+](=O)[O-])cc1-c1ccc(/C=C2/C(=O)NC(=O)N(C)C2=O)o1,-8%
2,Cc1no[n+]([O-])c1COc1ccc(/C=C2\SC(=S)NC2=O)cc1,-27.5%
3,CCOc1ccc(N(CC(=O)Nc2cccc3cccnc23)S(=O)(=O)c2ccccc2)cc1,-39.5%
4,CCOc1ccc(-c2csc(-c3cc4ccccc4oc3=O)n2)cc1,-2.8%
5,O=[N+]([O-])c1ccc(N2CCN(S(=O)(=O)c3ccc(Cl)cc3)CC2)c(C(F)(F)F)c1,8.3%
6,O=C1NC(=O)/C(=C\c2cc3c(cc2[N+](=O)[O-])OCO3)S1,6.8%
7,CSc1ccc(/C=N\NC(=O)COc2ccc(C)cc2)cc1,11.8%
8,CCCCOC(=O)c1ccc(NC(=O)COc2ccc3c(C)cc(=O)oc3c2)cc1,28.5%
9,COc1cccc(NC(=O)c2cc(Cl)ccc2Cl)c1,11.1%
10,CCOc1cccc(C(=O)Nc2ccc(-c3nc4cc(Cl)ccc4o3)cc2)c1,81.3%
11,COC(=O)C1=C(C)NC2=C(C(=O)CC(C)(C)C2)C1c1ccc(OC)cc1OC (centres undefined),11.9%
12,CC1=C(C(=O)OC(C)C)C(c2ccccc2Cl)C2=C(CCCC2=O)N1 (centres undefined),0%
13,CCOC(=O)c1ccccc1N(C(=O)C(F)(F)F)C1C=CS(=O)(=O)C1 (centres undefined),-3.1%
14,COc1ccc(-c2cc(C(F)(F)F)n3nc(C(=O)O)c(Cl)c3n2)cc1,3.2%
15,CSc1ccc(Cl)c(C(=O)Nc2ccc(Cl)cn2)c1,-39.3%
16,Cc1oc2c(CN3CCN(C)CC3)c(O)ccc2c(=O)c1-c1nc2ccccc2s1,11.7%
17,Cc1no[n+]([O-])c1COc1cccc(/C=C2\SC(=S)NC2=O)c1,-27.6%
18,CCOC(=O)c1c(NC(=O)/C=C/c2cccs2)sc(C)c1C,2.9%
19,Cn1c(CNc2ccccc2)nc2ccccc21,-1.3%
20,Cc1ccc(N=Cc2c(O)n(-c3ccccc3)c(=O)[nH]c2=O)cc1,-5.6%
21,CCOC(=O)C1=C(O)/C(=C/c2ccc(N(C)C)cc2)SC1=Nc1ccc(Cl)cc1,170%
22,COc1ccc(Cl)cc1/C=C1/C(=O)NN(c2cccc(Br)c2)C1=O,-1.3%

row,Structure (SMILES),displacement
1,O=C(Nc1ccccc1C(=O)NCCCn1ccnc1)c1ccccc1,83.5%
2,CCOc1cc(/C=C2/SC(N)=NC2=O)ccc1OCc1ccc(F)cc1,-15.9%
3,Cc1ccc(-c2ccccc2)n1-c1ccccc1C(=O)O,86.8%
4,Oc1c(Cl)cc(Br)cc1/C=N/Nc1nc(N2CCOCC2)nc(N2CCOCC2)n1,9.3%
5,COc1ccccc1NC(=O)C1=C(C)NC(=S)NC1c1ccccc1OC (centres undefined),6%
6,CC(=O)OC1CC(C)(C)N([O])C(C)(C)C1,5.8%
7,O=C(CC1S/C(=N\N=C\c2ccccc2)NC1=O)Nc1ccc(C(=O)O)cc1 (centres undefined),69.5%
8,CC(=O)c1c(C(=O)O)cccc1C(=O)O,4.4%
9,Cc1ccc(-c2nc(-c3cc4cc([N+](=O)[O-])c(O)cc4oc3=O)cs2)cc1,-4.8%
10,O=C(Nc1c(C(=O)Nc2cccc(Cl)c2)cnn1-c1ccccc1)c1ccccc1Cl,83%
11,O=C(CSc1nc2ccccc2[nH]1)N/N=C/c1cccc(Cl)c1Cl,-5.4%
12,COC(=O)c1ccc(NC(=S)NC(=O)/C=C/c2ccc(Br)cc2)cc1,13.2%
13,O=c1c(-c2nc3ccccc3s2)coc2cc(OCc3ccc([N+](=O)[O-])cc3)ccc12,6.2%
14,CCCCOC(=O)c1cccc(NC(=O)c2ccc(OC)cc2)c1,-3.1%
15,COc1cc(C(=O)c2cc(Br)ccc2NC(=O)COc2ccccc2)cc(OC)c1OC,57.3%
16,CCOC(=O)c1conc1-c1ccc(SC)cc1,6.5%
17,O=C(N=Nc1c(O)[nH]c2ccc([N+](=O)[O-])cc12)c1ccc2c(c1)OCO2,75.1%
18,CC(C)(C)c1cc(C(=O)N/N=C\c2ccc(Cl)cc2)n[nH]1,-5.3%
19,Cc1ccc(-c2[nH]n3c(=O)c4c(nc3c2C)CCS4)cc1,-0.6%
20,Cc1ccc(-c2csc(N)c2C(=O)OC(C)C)cc1,-1.9%
21,CC(=O)c1ccc(NC(=O)C2CC(=O)N(C3CCCCC3)C2)cc1 (centres undefined),11.1%
22,Cc1ccc(S(=O)(=O)/N=C(/NC(=S)N2CCOCC2)c2ccccc2)cc1,-5.4%

row,Structure (SMILES),displacement
1,CCOc1ccc(N2C(=O)S/C(=C\c3ccco3)C2=O)cc1,92.2%
2,CCN(CC)CCN1C(=O)C(O)=C(C(=O)/C=C/c2ccccc2)C1c1ccccc1[N+](=O)[O-] (centres undefined),3.2%
3,O=C1C(=Cc2ccc(-c3ccccc3[N+](=O)[O-])o2)C(=O)c2ccccc21,-3.3%
4,CN(C)/C(=N\S(=O)(=O)c1ccc(Br)cc1)c1ccccc1,96.8%
5,O=C(COc1ccc([N+](=O)[O-])cc1)Nc1ccc2nn(-c3ccc(F)cc3)nc2c1,9%
6,O=C(Nc1ccccc1F)c1ccc(CSc2ccc(Cl)cc2)cc1,6%
7,COc1ccc(N2C(=O)/C(=C/c3ccc(-c4ccc(C(=O)O)cc4)o3)C(=O)NC2=S)cc1,-28.2%
8,O=C(/C=C/c1ccc([N+](=O)[O-])cc1)NC(=S)Nc1ccccc1Cl,-3.4%
9,COc1ccc(Br)cc1C(=O)Nc1ccc(-c2nc3ccccc3o2)cc1,134%
10,O=C(Cc1ccc(Cl)cc1)Nc1ccc(Cl)cn1,8.8%
11,COc1cc(/C=c2\sc3nc4ccccc4n3c2=O)cc(I)c1OCC(=O)O,-4.2%
12,COc1cc(/C=C2\C(=O)NN(c3ccccc3)C2=O)cc(OC)c1OC,-6.6%
13,Cn1nnnc1SCC(=O)Nc1ccccc1,4.1%
14,COc1ccc(C(=O)NNC(=O)c2cccc(C)c2O)cc1OC,-1.1%
15,CCC1=NN2C(=N)/C(=C/c3ccc(-c4ccc([N+](=O)[O-])cc4OC)o3)C(=O)N=C2S1,4.4%
16,Cc1ccc2nsnc2c1NC(=O)c1ccc(Br)o1,15.6%
17,O=c1c2ccccc2nc(/C=C/c2ccc([N+](=O)[O-])cc2)n1Cc1ccccc1,118%
18,O=C1NC(=O)N(c2ccccc2)C(=O)/C1=C/c1ccc(N2CCCC2)cc1,-30.2%
19,O=C(O)CCCCCN1C(=O)C(=O)/C(=C(/O)c2ccccc2)C1c1ccc([N+](=O)[O-])cc1 (centres undefined),-3.9%
20,COc1cc(/C=C2\SC(=S)NC2=O)ccc1Oc1ccc([N+](=O)[O-])cn1,20.6%
21,Cc1ccccc1OCCOc1cccc(/C=C2/SC(=S)N(C)C2=O)c1,1.2%
